Reference: PubChem BioAssay (NCI)
Compounds without any hit were thinned out: in the full panel of roughly 83,000, 20% have a hit.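 Each cell line was grown in a 96-well plate and treated with one concentration of compound for 48 hours. Values below 10 were considered active.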 A number with no mark means an inactive call. Calls of active or inactive are those of the source.

What was measured:
Assay in all cases: NCI-60 one-dose screen, 48 h (100 = growth as untreated, 0 = no growth, -100 = all killed)
[1] = test system: NCI-H23 lung; details: 10 µM unless noted
[2] = test system: NCI-H226 lung; details: 10 µM unless noted
[3] = test system: NCI-H322M lung; details: 10 µM unless noted
[4] = test system: HOP-62 NSCLC; details: 10 µM unless noted
[5] = test system: NCI-H460 lung; details: 10 µM unless noted
[6] = test system: HOP-92 NSCLC; details: 10 µM unless noted
[7] = test system: NCI-H522 lung; details: 10 µM unless noted
[8] = test system: 786-0 renal; details: 10 µM unless noted
[9] = test system: COLO 205 colon; details: 10 µM unless noted
[10] = test system: DU-145 prostate; details: 10 µM unless noted
[11] = test system: K-562 leukemia; details: 10 µM unless noted
[12] = test system: MALME-3M melanoma; details: 10 µM unless noted
[13] = test system: MDA-MB-231 breast; details: 10 µM unless noted
[14] = test system: RXF 393 renal; details: 10 µM unless noted
[15] = test system: SF-268 CNS; details: 10 µM unless noted
[16] = test system: SF-295 CNS; details: 10 µM unless noted
[17] = test system: SF-539 CNS; details: 10 µM unless noted
[18] = test system: M14 melanoma; details: 10 µM unless noted
[19] = test system: UACC-257 melanoma; details: 10 µM

| SMILES | growth [1] | growth [2] | growth [3] | growth [4] | growth [5] | growth [6] | growth [7] | growth [8] | growth [9] | growth [10] | growth [11] | growth [12] | growth [13] | growth [14] | growth [15] | growth [16] | growth [17] | growth [18] | growth [19] |
| --- | --- | --- | --- | --- | --- | --- | --- | --- | --- | --- | --- | --- | --- | --- | --- | --- | --- | --- | --- |
| C=C1C(=O)O[C@H]2[C@H]1CC/C(COC(=O)NCCc1cccc(OC)c1)=C\CC[C@@]1(C)O[C@@H]21 | 75.1% | 41.3% | 91.7% | 66.6% | 74.5% | 44% | -30.8% (active) | 5.24% (active) | -35.3% (active) | 16.5% | 11.5% | 85.3% | 29.4% | -2.81% (active) | 55.4% | 89.2% | 38.9% | 29.9% |  |
| NS(=O)(=O)c1ccc(NCC(=O)Nc2ccc(-c3nc4ccccc4s3)cc2)cc1 | 74.7% | 83.7% | 88% | 118% | 92.5% | 73.5% | -63.8% (active) | 12.1% | 98.5% | 47% | 8.38% (active) | 53.6% | 45% | 99.9% | 25.1% | 98.8% | 91.4% |  | 97.2% |
| N#Cc1ccc(NC(=O)c2ccc3cccnc3c2O)cc1 | 43.7% | 45.2% | 27.7% | 14.6% | 4.71% (active) | 71.4% | 18.6% | 10.2% | 11.2% | 29.4% | 30.7% | 42.1% | 44.4% | 49.4% | 21.6% | 38.5% | 17.1% | 6.01% (active) | 13.5% |
| O=Nc1c(-c2c(O)[nH]c3ccc([N+](=O)[O-])cc23)[nH]c2ccc(O)cc12 | 3.19% (active) | -4.7% (active) | 7.21% (active) | -9.77% (active) | -28.5% (active) | -3.1% (active) | -79.1% (active) | 4.21% (active) | 65.8% | 6.72% (active) | 20.9% | 11.7% | 25.4% |  | 6.5% (active) | 20.9% | -34.1% (active) | 11.4% | 9.29% (active) |
| CC(C)C(C(=O)CCN(C)C)c1ccc(Cl)cc1 (stereo unspecified) | 103% | 94.9% | 99.3% | 98.4% | 104% | 96.8% | 74.2% | 102% |  | 88.6% | 96.7% | -90.7% (active) | 101% |  | 100% | 106% | 103% | 92.5% |  |
| C=C1C(=O)O[C@H]2[C@H]1CC/C(COC(=O)NCCc1ccc(Br)cc1)=C\CC[C@@]1(C)O[C@@H]21 | 62.6% | 13.2% | 85.4% | 54.6% | 61.2% | 33.6% | -52.1% (active) | -52.9% (active) | -25.3% (active) | -33.6% (active) | 5.94% (active) | 73.7% | -33.4% (active) | -35.3% (active) | 42.4% | 86.5% | 20.2% | 19.9% |  |
| CC[C@]1(O)C[C@@H]2CN(Cc3c([nH]c4ccccc34)[C@@](C(=O)OC)(c3cc4c(cc3OC)N(C)[C@H]3[C@@](O)(C(=O)OC)[C@H](OC(C)=O)[C@]5(CC)[C@@H]6C[C@@H]6CN6CC[C@]43[C@@H]65)C2)C1 | 25.7% | 50.2% | 44.7% | 38.8% | 6.73% (active) | -12% (active) | -20.3% (active) | 21.4% | -49.5% (active) | 7.39% (active) | 11.8% | 38% | 0.275% (active) | 15.2% | 28.1% | -13.9% (active) | -0.324% (active) | -23.2% (active) | 71.7% |
| COc1cccc(-c2nc3sccn3c2-c2ccnc(NCCNS(=O)(=O)c3ccccc3)n2)c1 | 65.8% | 43.1% | 81.7% | 114% | 62.4% | 62.6% | 49.5% | 56.7% | 34.1% | 65.8% | 36.9% | 66.6% | 63.5% | 64.2% | 62.7% | 63.6% | 79.9% | 35.8% | 81.4% |
| O=C(Nc1ccc(I)cc1)c1cccc([N+](=O)[O-])c1O | -6.76% (active) | 20.5% | 20.9% | 23.5% | 17.5% | -4.99% (active) | 1.75% (active) | 16.6% | 7.78% (active) | 32.5% | 14.7% | -4.07% (active) | 16.8% | 31.1% | 24.1% | 4.77% (active) | 14.8% | 15.7% |  |
| Nc1c(C(=O)Nc2cccc(Cl)c2Cl)sc2nc3c(cc12)C(=O)CCC3 | 76.1% | 87% | 76.7% | 95.3% | 20% | 91.5% | 12.5% | 92.4% | 25.8% | 96.2% | 42.1% | 68.6% | 71.8% |  | 103% | 35.8% | 105% | 80.8% | 76.9% |
